Laboratory results taken from PubChem BioAssay (EPA / NIEHS).
Calls of active or inactive are those of the source. Rule for the calls: active = hit-call score of the fitted dose curve at least 0.9, where 1 is the maximum; inactive = score below 0.9.

What was measured:
Conditions in all cases: mRNA level, 48 h; actives raise or lower the signal
[1] = read-out: Peroxisomal acyl-coenzyme A oxidase 1 (ACOX1) gene, ACOX1 (gene 51); test: LTEA_HepaRG_ACOX1: Life Technologies and Expression Analysis (LTEA) Assay for Peroxisomal acyl-coenzyme A oxidase 1 (ACOX1) gene using HepaRG (AID 2283467)
Method in brief: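 ACOX1 transcript levels were quantified by TaqMan qRT-PCR against three housekeeping genes after 48 h chemical exposure of differentiated human HepaRG cells. Exposure used eight half-log steps topping at 100 uM, 0.5% DMSO vehicle, in duplicate. Bidirectional curve fits were made relative to DMSO.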

[2] = read-out: Alkaline Phosphatase, Placental (ALPP) gene, ALPP (gene 250); test: LTEA_HepaRG_ALPP: Life Technologies and Expression Analysis (LTEA) Assay for Alkaline Phosphatase, Placental (ALPP) gene using HepaRG (AID 2283468)
Method in brief: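 HepaRG cells plated 48 h, then exposed in duplicate for 48 h in serum-free induction medium to 8-point half-log series from 100 uM in 0.5% DMSO. ALPP mRNA by TaqMan qRT-PCR, normalized to ACTB/GAPDH/POLR2A; bidirectional fit versus DMSO.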

[3] = read-out: Bcl-2 (BAD) gene, BAD (gene 572); test: LTEA_HepaRG_BAD: Life Technologies and Expression Analysis (LTEA) Assay for Bcl-2 (BAD) gene using HepaRG (AID 2283469)
Method in brief: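 Read-out: qRT-PCR of BAD mRNA, normalized to three housekeeping genes. Human HepaRG cultures got 48 h chemical exposure in 0.5% DMSO, duplicate eight-point half-log series topping at 100 uM. Gain or loss of signal fitted versus DMSO vehicle.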

[4] = read-out: Bcl-2 (BAX) gene, BAX (gene 581); test: LTEA_HepaRG_BAX: Life Technologies and Expression Analysis (LTEA) Assay for Bcl-2 (BAX) gene using HepaRG (AID 2283470)
Method in brief: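 qRT-PCR read-out of BAX mRNA, normalized to three housekeeping genes, after 48 h chemical exposure of human HepaRG cells in serum-free induction medium; eight-point half-log series, top 100 uM, 0.5% DMSO vehicle; bidirectional fit versus DMSO.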

[5] = read-out: adenosine kinase (ADK) gene, ADK (gene 132); test: LTEA_HepaRG_ADK: Life Technologies and Expression Analysis (LTEA) Assay for adenosine kinase (ADK) gene using HepaRG (AID 2283471)
Method in brief: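 Read-out is ADK transcript level measured by qRT-PCR and normalised to three housekeeping genes. Cells are human HepaRG, dosed for 48 h at up to 100 uM in 0.5% DMSO. Gain or loss of signal is fitted against DMSO controls.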

[6] = read-out: Alpha-fetoprotein (AFP) gene, AFP (gene 174); test: LTEA_HepaRG_AFP: Life Technologies and Expression Analysis (LTEA) Assay for Alpha-fetoprotein (AFP) gene using HepaRG (AID 2283472)
Method in brief: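 qRT-PCR (Fluidigm TaqMan) readout of AFP transcript, normalized to three housekeeping genes, fitted bidirectionally against 0.5% DMSO baseline. HepaRG cells received chemicals for 48 h in serum-free induction medium, top concentration 100 uM, half-log steps.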

BCL2L11 (gene 10018) = test: LTEA_HepaRG_BCL2L11: Life Technologies and Expression Analysis (LTEA) Assay for Bcl-2 (BCL2L11) gene using HepaRG (AID 2283473)
Method in brief: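 Differentiated human HepaRG cells were exposed 48 h in serum-free induction medium to eight half-log concentrations up to 100 uM in 0.5% DMSO, in duplicate. BCL2L11 mRNA was quantified by TaqMan qRT-PCR, normalized to ACTB, GAPDH and POLR2A; induction or repression fitted versus DMSO.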

[7] = read-out: Apolipoprotein A-V (APOA5) gene, APOA5 (gene 116519); test: LTEA_HepaRG_APOA5: Life Technologies and Expression Analysis (LTEA) Assay for Apolipoprotein A-V (APOA5) gene using HepaRG (AID 2283474)
Method in brief: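 Differentiated HepaRG cells in serum-free induction medium, exposed 48 h in duplicate to eight half-log concentrations topping at 100 uM (0.5% DMSO). APOA5 mRNA by Fluidigm TaqMan qRT-PCR, normalized to ACTB, GAPDH and POLR2A; bidirectional fit versus DMSO.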

[8] = read-out: Apoptosis regulator Bcl-2 (Homo sapiens) (UniProt P10415); test: LTEA_HepaRG_BCL2: Life Technologies and Expression Analysis (LTEA) Assay for Bcl-2 gene using HepaRG (AID 2283475)
Method in brief: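 qRT-PCR read-out (Fluidigm TaqMan) of BCL2 transcript, normalised to three housekeeping genes, after 48 h chemical exposure of HepaRG cells; 8-point half-log series, top 100 uM, 0.5% DMSO vehicle. Gain or loss of signal fitted relative to DMSO baseline.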

[9] = read-out: Bcl-2 (BID) gene, BID (gene 637); test: LTEA_HepaRG_BID: Life Technologies and Expression Analysis (LTEA) Assay for Bcl-2 (BID) gene using HepaRG (AID 2283476)
Method in brief: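 HepaRG, 48 h exposure, 8-pt half-log series, top 100 uM, 0.5% DMSO vehicle, duplicates. Readout: BID mRNA by TaqMan qRT-PCR; housekeeping-normalized; bidirectional curve fit vs DMSO baseline.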

Caspase-3 (Homo sapiens) = Caspase-3 (Homo sapiens) (UniProt P42574); test: LTEA_HepaRG_CASP3: Life Technologies and Expression Analysis (LTEA) Assay for cysteine-aspartic acid protease (CASP3) using HepaRG (AID 2283477)
Chain of Caspase-3 (Homo sapiens) (P42574 whole entry, looked up): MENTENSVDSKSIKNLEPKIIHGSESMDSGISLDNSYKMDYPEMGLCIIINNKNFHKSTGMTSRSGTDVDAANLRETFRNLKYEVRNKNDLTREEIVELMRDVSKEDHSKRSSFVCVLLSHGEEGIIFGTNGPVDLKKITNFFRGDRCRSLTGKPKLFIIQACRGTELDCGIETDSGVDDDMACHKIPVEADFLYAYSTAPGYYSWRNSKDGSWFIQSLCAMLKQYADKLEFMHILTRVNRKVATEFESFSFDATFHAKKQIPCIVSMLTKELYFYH
Method in brief: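 Differentiated HepaRG cells, plated 48 h, were treated in duplicate in serum-free induction medium for 48 h with eight half-log concentrations up to 100 uM in 0.5% DMSO. CASP3 mRNA measured by qRT-PCR, normalized to ACTB, GAPDH, POLR2A.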

[10] = read-out: Cytochrome P450 (CYP24A1), CYP24A1 (gene 1591); test: LTEA_HepaRG_CYP24A1: Life Technologies and Expression Analysis (LTEA) Assay for Cytochrome P450 (CYP24A1) using HepaRG (AID 2283478)
Method in brief: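 HepaRG cells plated 48 h, then exposed in duplicate in serum-free induction medium for 48 h to 8-point half-log series from 100 uM in 0.5% DMSO. CYP24A1 mRNA by Fluidigm qRT-PCR, normalized to ACTB, GAPDH, POLR2A; bidirectional fit versus DMSO.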

[11] = read-out: Cytochrome P450 (CYP1A2), CYP1A2 (gene 1544); test: LTEA_HepaRG_CYP1A2: Life Technologies and Expression Analysis (LTEA) Assay for Cytochrome P450 (CYP1A2) using HepaRG (AID 2283479)
Method in brief: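 Differentiated human HepaRG cells in serum-free induction medium exposed 48 hours in duplicate to 8 half-log concentrations from 100 uM, 0.5% DMSO. CYP1A2 mRNA quantified by qRT-PCR, normalized to ACTB, GAPDH and POLR2A; bidirectional fitting versus DMSO.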

[12] = read-out: cysteine-aspartic acid protease (CASP8), CASP8 (gene 841); test: LTEA_HepaRG_CASP8: Life Technologies and Expression Analysis (LTEA) Assay for cysteine-aspartic acid protease (CASP8) using HepaRG (AID 2283480)
Method in brief: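 CASP8 transcript measured by TaqMan qRT-PCR with ACTB/GAPDH/POLR2A normalization, after 48 h chemical exposure of HepaRG cells in serum-free induction medium. Eight concentrations, top 100 uM, half-log steps, 0.5% DMSO vehicle; fits in both directions versus DMSO.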

[13] = read-out: Cytochrome P450 (CYP2B6), CYP2B6 (gene 1555); test: LTEA_HepaRG_CYP2B6: Life Technologies and Expression Analysis (LTEA) Assay for Cytochrome P450 (CYP2B6) using HepaRG (AID 2283481)
Method in brief: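 Differentiated human HepaRG cells in serum-free induction medium, dosed in duplicate for 48 h over 8 half-log concentrations topping at 100 uM (0.5% DMSO). CYP2B6 mRNA measured by TaqMan qRT-PCR, normalized to ACTB, GAPDH, POLR2A; bidirectional fit versus DMSO.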

[14] = read-out: Cytochrome P450 2C19 (Homo sapiens) (UniProt P33261); test: LTEA_HepaRG_CYP2C19: Life Technologies and Expression Analysis (LTEA) Assay for CYP2C19 using HepaRG (AID 2283482)
Method in brief: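 Differentiated HepaRG cells in serum-free induction medium exposed 48 h in duplicate, 8 concentrations from 100 uM by half-log steps in 0.5% DMSO. CYP2C19 mRNA measured by TaqMan qRT-PCR, normalized to ACTB, GAPDH, POLR2A. Bidirectional fit versus DMSO.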

CYP2C8 (gene 1558) = test: LTEA_HepaRG_CYP2C8: Life Technologies and Expression Analysis (LTEA) Assay for CYP2C8 using HepaRG (AID 2283483)
Method in brief: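 CYP2C8 expression measured by TaqMan qRT-PCR and normalized to three housekeeping genes. HepaRG cultures were treated for 48 h with an eight-point half-log series topping at 100 uM, vehicle 0.5% DMSO, duplicates; fitted both directions against DMSO.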

CYP2C9 (gene 1559) = test: LTEA_HepaRG_CYP2C9: Life Technologies and Expression Analysis (LTEA) Assay for CYP2C9 using HepaRG (AID 2283484)
Method in brief: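 CYP2C9 transcript level, quantified by TaqMan qRT-PCR against three housekeeping genes, was fitted bidirectionally relative to 0.5% DMSO. HepaRG cultures were treated 48 h, in duplicate, at eight half-log concentrations topping at 100 uM.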

CYP2E1 (gene 1571) = test: LTEA_HepaRG_CYP2E1: Life Technologies and Expression Analysis (LTEA) Assay for CYP2E1 using HepaRG (AID 2283485)
Method in brief: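 CYP2E1 transcript was measured by TaqMan qRT-PCR in human HepaRG cultures after 48 h chemical exposure (top 100 uM, half-log steps, 0.5% DMSO vehicle). Housekeeping-gene normalization; gain or loss fitted relative to DMSO baseline.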

CYP4A11 (gene 1579) = test: LTEA_HepaRG_CYP4A11: Life Technologies and Expression Analysis (LTEA) Assay for CYP4A11 using HepaRG (AID 2283486)
Method in brief: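 Differentiated HepaRG cells, 48 h after plating, exposed in duplicate for 48 h to 8 half-log concentrations up to 100 uM in 0.5% DMSO in serum-free induction medium. CYP4A11 mRNA measured by TaqMan qRT-PCR, normalized to ACTB, GAPDH and POLR2A.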

Measured: AC50

Chain of Cytochrome P450 2C19 (Homo sapiens) (P33261 whole entry, looked up): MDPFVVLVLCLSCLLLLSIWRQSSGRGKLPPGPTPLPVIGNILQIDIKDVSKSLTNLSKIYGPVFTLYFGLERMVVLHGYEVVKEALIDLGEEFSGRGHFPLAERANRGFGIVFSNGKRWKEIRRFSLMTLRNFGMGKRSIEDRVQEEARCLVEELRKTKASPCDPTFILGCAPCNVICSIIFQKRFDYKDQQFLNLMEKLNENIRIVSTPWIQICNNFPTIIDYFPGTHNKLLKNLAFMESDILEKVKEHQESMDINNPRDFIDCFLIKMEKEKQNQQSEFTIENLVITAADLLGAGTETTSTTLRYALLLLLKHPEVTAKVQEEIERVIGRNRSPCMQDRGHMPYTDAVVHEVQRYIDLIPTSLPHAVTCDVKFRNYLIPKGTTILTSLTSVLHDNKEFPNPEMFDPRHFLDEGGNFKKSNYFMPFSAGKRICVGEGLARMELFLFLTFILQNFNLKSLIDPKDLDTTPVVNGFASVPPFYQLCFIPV
Chain of Apoptosis regulator Bcl-2 (Homo sapiens) (P10415 whole entry, looked up): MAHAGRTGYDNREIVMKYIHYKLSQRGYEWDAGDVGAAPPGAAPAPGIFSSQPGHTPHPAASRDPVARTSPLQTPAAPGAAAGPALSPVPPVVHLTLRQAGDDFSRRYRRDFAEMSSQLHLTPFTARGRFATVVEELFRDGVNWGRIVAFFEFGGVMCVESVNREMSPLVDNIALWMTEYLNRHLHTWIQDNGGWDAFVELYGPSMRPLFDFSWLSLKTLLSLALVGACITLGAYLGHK

CC1=C(/C=C/C(C)=C/C=C/C(C)=C/C(=O)O)C(C)(C)CCC1
active: [4] 20.4 µM | [6] 35.9 µM | [10] 12.8 µM | [11] 1.75 µM | [13] 6.58 µM | [14] 27 µM | CYP2E1 (gene 1571) 20.8 µM | CYP4A11 (gene 1579) 4.34 µM
inactive: all other assays above

CC(C)(C)c1cccc(C(C)(C)C)c1O
not listed: CYP4A11 (gene 1579)
inactive: all other assays above

CC[C@H](C)[C@@H](C(=O)O)n1sc2ccccc2c1=O
active: [11] 50 µM | [13] 10.1 µM
not listed: [1]
inactive: all other assays above
